Measured values taken from PubChem BioAssay (EPA / NIEHS).
Results filed as inconclusive are left out. Active and inactive are the calls of the source. The calls were made as follows: active = hit-call score of the fitted dose curve at least 0.9, where 1 is the maximum; inconclusive = response in the unintended direction; inactive = score below 0.9.

Read-out: Cytochrome P450 2C19 (Homo sapiens) (UniProt P33261)
Test: CLD_CYP2C19_6hr: CellzDirect (CLD) Gene Expression Assay for xenobiotic metabolism (CYP2C19) at 6 hours (AID 2283678)
Description: CLD_6hr is a cell-based, multiplexed-readout assay that uses hepatocyte, a human liver primary cell, with measurements taken at 6 hours after chemical dosing in a 96-well plate.CLD_CYP2C19_6hr is one of 16 assay component(s) measured or calculated from the CLD_6hr assay. It is designed to make measurements of mRNA induction, a form of inducible reporter, as detected with chemiluminescence signals by Quantitative Nuclease Protection Assay (qNPA) technology.Data from the assay component CLD_CYP2C19_6hr was analyzed at the endpoint, CLD_CYP2C19_6hr, in the positive analysis fitting direction relative to DMSO as the negative control and baseline of activity. Using a type of inducible reporter, gain-of-signal activity can be used to understand changes in the reporter gene as they relate to the gene CYP2C19. Furthermore, this assay endpoint can be referred to as a primary readout. To generalize the intended target to other relatable targets, this assay endpoint is annotated to the cyp intended target family, where subfamily is xenobiotic metabolism.
Human hepatocyte cultures were treated daily for two consecutive days with fresh dosing solutions containing appropriate concentrations of the 320 ToxCast chemicals (chemical identities were blinded to CellzDirect and other ToxCast collaborators), vehicle control (0.2% DMSO), and positive control inducers as summarized in Table 1. Due to the large number of treatment groups and chemicals examined, the ToxCast chemicals were divided into two groups (spanning two independent cultures of hepatocytes from separate donor preparations (Hu778: ToxCast plates 1 and 2; Hu776: ToxCast plates 3 and 4). Each preparation of human hepatocyte cultures was treated with respective vehicle control, medium only control, set of six positive controls/reference chemicals for the five hepatic receptor pathways, and a subset of eight of the ToxCast chemicals (indoxacarb, pyrithiobac-sodium, norflurazon, cyhalofop-butyl, methomyl, thiram, acetochlor, and propiconazole). These replicate data, coupled with internal replicates designed within the blinded ToxCast chemical library, provided additional data to evaluate interindividual differences between hepatocyte preparations and their potential impact on chemical profiles.Cell morphology and integrity were evaluated using phase-contrast microscopy as an indicator of hepatocyte cell health (Tyson & Green, 1987). Cultures for each treatment group (i.e., media, vehicle [0.2% DMSO], positive control inducers [multiple concentrations], and the ToxCast chemicals [multiple concentrations]) were observed and cell morphology was assessed relative to vehicle control cultures at each harvest time point (0, 6, 24, or 48 h). […] Images were evaluated at the conclusion of the study to assess changes in cell integrity and account for the effects of chemical exposure on uncharacteristic changes in concentration-dependent gene expression profiles. The results from these determinations of apparent cytotoxicity were annotated (yes/no) alongside the corresponding qNPA data for reference.At the conclusion of each treatment period, hepatocyte cultures (96-well) were washed with 1 volume of HBSS, lysed by addition of 25 ul ArrayPlate lysis buffer (HTG, Tucson, AZ), and 70 ul/well of Denaturation Oil, denatured by incubation at 95C for 10 min, and frozen at approximately -70C until analysis by nuclease protection assay (qNPA) (Roberts et al., 2007). For qNPA analysis, cell lysates were thawed at 50C for approximately 30 min, qNPA probes were added, and samples were incubated at 95C for 10 min to begin the detection process by denaturing the target RNA, dissociating the duplexes and secondary structure hybridization. At the conclusion of the hybridization period, S1 nuclease reagent was added to each sample to digest all nonprotected nucleotides at 50C for 60-90 min. […]

Chain of Cytochrome P450 2C19 (Homo sapiens) (P33261 whole entry, looked up): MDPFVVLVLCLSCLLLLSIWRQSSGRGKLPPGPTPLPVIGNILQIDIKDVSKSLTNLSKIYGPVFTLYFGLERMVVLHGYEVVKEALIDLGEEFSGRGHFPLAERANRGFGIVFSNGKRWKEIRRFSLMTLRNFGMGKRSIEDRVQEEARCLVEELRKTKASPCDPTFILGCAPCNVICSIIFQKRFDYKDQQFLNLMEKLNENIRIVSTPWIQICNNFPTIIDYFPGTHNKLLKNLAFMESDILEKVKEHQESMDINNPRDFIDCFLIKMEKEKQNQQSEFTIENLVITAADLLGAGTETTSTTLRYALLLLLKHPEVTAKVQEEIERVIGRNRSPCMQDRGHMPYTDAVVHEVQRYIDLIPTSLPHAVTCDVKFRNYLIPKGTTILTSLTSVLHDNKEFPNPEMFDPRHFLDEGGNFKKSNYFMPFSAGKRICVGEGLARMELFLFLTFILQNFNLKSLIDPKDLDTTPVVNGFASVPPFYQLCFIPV

SMILES	outcome
COC(=O)c1ccccc1S(=O)(=O)NC(=O)Nc1nc(OC(F)F)cc(OC(F)F)n1	inactive
COC(=O)c1ccc(CNS(C)(=O)=O)cc1S(=O)(=O)NC(=O)Nc1nc(OC)cc(OC)n1	inactive
CCCN(CCC)C(=O)SCC	inactive
COC(=O)c1ccccc1C(=O)O	inactive
CCCCC(CC)COC(=O)c1ccccc1C(=O)O (centres undefined)	inactive
CC1(C)C(C=C(Cl)Cl)C1C(=O)OCc1cccc(Oc2ccccc2)c1 (centres undefined)	inactive
COC(=O)c1ccc(I)cc1S(=O)(=O)NC(=O)Nc1nc(C)nc(OC)n1	inactive
CCC(C)OC(=O)N1CCCCC1CCO (centres undefined)	inactive
COc1nc(C)nc(NC(=O)NS(=O)(=O)c2ccccc2OCCCl)n1	inactive
COCCO	inactive
c1ccc2[nH]c(-c3cscn3)nc2c1	inactive
c1ccc(Nc2ccccc2)cc1	inactive
COC(=O)c1cccc(C)c1S(=O)(=O)NC(=O)Nc1nc(OCC(F)(F)F)nc(N(C)C)n1	inactive
CCCCOC(=O)[C@@H](C)Oc1ccc(Oc2ccc(C(F)(F)F)cn2)cc1	inactive
COC(=O)CSc1cc(N=c2sc(=O)n3n2CCCC3)c(F)cc1Cl	inactive
CCOC(=O)NCCOc1ccc(Oc2ccccc2)cc1	inactive
CCCOC(=O)c1ccc(C(=O)OCCC)nc1	inactive
O=C(O)C1(C(=O)Nc2ccc(Cl)cc2Cl)CC1	inactive
OB(O)O	inactive
COc1c(Cl)ccc(Cl)c1C(=O)O	inactive
C#CCOC(=O)[C@@H](C)Oc1ccc(Oc2ncc(Cl)cc2F)cc1	inactive
CCCCCOC(=O)COc1cc(N2C(=O)C3=C(CCCC3)C2=O)c(F)cc1Cl	inactive
CCCCCCC(C)OC(=O)COc1nc(F)c(Cl)c(N)c1Cl (centres undefined)	inactive
CCCOC(=O)NCCCN(C)C	inactive
